# The list is not random: actives were taken first. Their share in the collection is about 0.84%.
# PPARg SRC3 recr = promotes SRC-3 coactivator recruitment by human PPARgamma | biochemical PPARgamma/SRC-3 coactivator recruitment assay | P37231 | activation, % at 8 µM | hit rate 0.26% among 200,000; in the data active means activation above about 23%;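 further: 0% = DMSO and 100% = reference agonist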
# SRC1 TRFRET art = TR-FRET artefact, counter-screen to PPARgamma/SRC-1 agonist assay; TR-FRET detection artefact counter-screen, emission ratio; hits give high values; TR-FRET ratio at 8 µM; hit rate 0.34% among 99,000; AID 1051; in the data active means TR-FRET ratio above about 2300
# PPARg SRC-1 ag = agonists of human PPARgamma SRC-1 coactivator recruitment; P37231; PPARgamma-SRC-1 coactivator recruitment biochemical assay; activation, % at 8 µM; hit rate 0.41% among 200,000; in the data active means activation above about 19%;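 further: 0% = DMSO and 100% = reference agonist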
# PPARg SRC-2 ag = PPARgamma-driven SRC-2 recruitment agonism. P37231. PPARgamma LBD-SRC-2 recruitment, biochemical. activation, % at 8 µM. hit rate 0.34% among 200,000; in the data active means activation above about 22%;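 further: 0% = vehicle and 100% = reference agonist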
# SRC3 TRFRET art = TR-FRET artefact, counter-screen to PPARgamma/SRC-3 agonist assay; PPARgamma/SRC-3 format; hits give high values; hit rate 0.39% among 99,000; TR-FRET ratio at 8 µM
# SRC2 TRFRET art = flags TR-FRET format artefacts in PPARgamma SRC-2 recruitment agonist screen; TR-FRET artefact counter-screen; hits give high values; TR-FRET ratio at 8 µM; hit rate 0.4% among 200,000
# PPARg SRC2 conf = human PPARgamma SRC-2 recruitment agonism, confirmation. activation, % at 8 µM. AID 1297. biochemical SRC-2 recruitment by PPARgamma. shares compounds with PPARg SRC3 recr. hit rate 52% among 790; in the data active means activation above about 22%;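 further: 0% = vehicle alone and 100% = reference agonist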
# PPARg SRC1 conf = confirmation of agonists of SRC-1 recruitment by human PPARgamma | PPARgamma–SRC-1 coactivator recruitment biochemical assay | AID 1300 | hit rate 43% among 790 | activation, % at 8 µM | shares compounds with PPARg SRC3 recr; in the data active means activation above about 20%;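 further: 0% = vehicle wells and 100% = reference agonist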
# PPARg SRC3 ag = confirmation of agonists of SRC-3 recruitment by human PPARgamma. shares compounds with PPARg SRC3 recr. biochemical PPARgamma-SRC-3 coactivator recruitment, agonist mode. activation, % at 8 µM. hit rate 29% among 790. AID 1301; in the data active means activation above about 24%;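 further: 0% = vehicle wells and 100% = reference agonist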
# Active calls of the source: *; x = no result given. Unless noted, no stated cut-off is given here; in the data, active means TR-FRET ratio above about 2000; inactive means the rest.
SMILES,PPARg SRC3 recr,SRC1 TRFRET art,PPARg SRC-1 ag,PPARg SRC-2 ag,SRC3 TRFRET art,SRC2 TRFRET art,PPARg SRC2 conf,PPARg SRC1 conf,PPARg SRC3 ag
Cc1ccc(C2CC(c3ccccc3)=NN2C(=S)Nc2ccccc2)o1 (stereo unspecified),10,x,11,5,x,1587,x,x,x
c1cncc(-c2nc(N3CCOCC3)c3ccccc3n2)c1,3,x,-12,-2,x,1467,x,x,x
Cc1ccc(C)c(-n2c3nc(=O)[nH]c(=O)c-3cc3cc([N+](=O)[O-])ccc32)c1,23*,1662,13,-3,1545,1510,11,13,21
O=C1c2ccccc2C(=O)N1c1cccc(-c2csc(Nc3ccc4c(c3)OCO4)n2)c1,12,2024,19,26*,1746,1630,14,12,8
Cc1ccc2nc(N3C(=O)C(O)=C(C(=O)c4cc5ccccc5o4)C3c3cccs3)sc2c1 (stereo unspecified),30*,x,30*,14,x,1932,7,2,2
Cc1ccc(S(=O)(=O)N(c2nc(NC(C)C)nc(NC(C)C)n2)n2cnnc2)cc1,1,1915,10,24*,1525,1703,6,4,2
O=[N+]([O-])c1cc(Cc2ccccc2)cc(C=Nc2ccc(N3CCOCC3)cc2)c1O,39*,3128*,51*,65*,2652*,2504*,22,17,17
CN1/C(=C/c2cc[n+](C)c3ccccc23)C=Cc2ccccc21,26*,2343*,33*,42*,2217*,1994*,5,4,5
CCC(=O)N1CCN(c2nc3ccccc3s2)CC1,9,x,0,4,x,1508,x,x,x
Clc1ccc(-c2nnc3sc(-c4ccc(Br)o4)nn23)c(Cl)c1,21,x,6,23*,x,1760,15,10,10
CCOC(=O)c1c(NC(=O)CSc2nnc(Cc3ccccc3)o2)sc(C(C)=O)c1C,44*,x,16,36*,x,2328*,20,13,15
CS(=O)(=O)Nc1ccccc1C(=O)NCc1ccco1,26*,x,1,20,x,1638,7,4,5
O=C(CN1C(=O)c2ccccc2S1(=O)=O)Nc1ccccc1,-5,x,-6,-7,x,1472,x,x,x
Cn1c(=O)cc(SCC(=O)N2CCCC2)c2ccccc21,20,2601*,30*,35*,2626*,2431*,37*,24*,26*
Cc1cc2cc(CNC(=O)c3ccc(S(=O)(=O)N4CCCCC4)cc3)ccc2n1C,111*,x,83*,74*,x,4697*,173*,143*,102*
CC(=O)c1cc(NC(=O)c2ccc(Cl)cc2)c(=O)oc1/C=C/N(C)C,12,x,20*,6,x,1524,12,8,9
O=C(C1CCC1)N1CCc2cc(S(=O)(=O)NCCN3CCN(c4ccccc4F)CC3)ccc21,10,x,7,-3,x,1525,x,x,x
Cc1cc(C)c2cc(C#N)c(N3CCCN(S(=O)(=O)c4ccccc4)CC3)nc2c1,4,x,-1,2,x,1481,x,x,x
O=C(Cc1ccccc1[N+](=O)[O-])NCc1ccc2c(c1)OCO2,12,2325*,12,4,1639,1512,x,x,x
N#Cc1ccccc1CSc1ccc(-c2nc3ccccc3[nH]2)cn1,26*,x,22*,33*,x,1850,35*,23*,22
COc1ccc(CNC(=O)COC(=O)c2cc(-c3ccc(Cl)s3)nc3ccccc23)cc1,17,x,13,23*,x,2696*,20,16,12
Cn1c(=O)c2c(ncn2CC(=O)OCC(=O)NCc2ccccc2Cl)n(C)c1=O,5,1711,6,7,1720,1642,x,x,x
COc1ccc(C(C)=O)cc1COC(=O)c1cccnc1SC,0,2170,0,-3,1717,1574,x,x,x
O=C(c1ccco1)N1CCN(C(=O)c2cc(-c3ccncc3)nc3ccc(Br)cc23)CC1,15,x,9,5,x,1679,x,x,x

# Bioassay records from PubChem BioAssay.
